SNCA expr inh: inhibitors of alpha-synuclein (SNCA) gene expression; hit rate 0.17% among 140,000; AID 1671194; HEK-293 SNCA-luciferase knock-in, luminescence, 24 h; Potency, µM (doses to about 57.2 µM), hits mostly inhibitors; further: nearly all actives have a fitted effect of over 45% in size
IP6K1 inhibitor: blocks human inositol hexakisphosphate kinase 1; activity change, % (series mostly up to about 58 µM); IP6K1 kinase, ADP-Glo luminescence, 2 h; hits give low values; hit rate 0.81% among 140,000; AID 1645851; Q92551; in the data active means activity change below about -25%
Target sequence (Q92551 whole entry, looked up): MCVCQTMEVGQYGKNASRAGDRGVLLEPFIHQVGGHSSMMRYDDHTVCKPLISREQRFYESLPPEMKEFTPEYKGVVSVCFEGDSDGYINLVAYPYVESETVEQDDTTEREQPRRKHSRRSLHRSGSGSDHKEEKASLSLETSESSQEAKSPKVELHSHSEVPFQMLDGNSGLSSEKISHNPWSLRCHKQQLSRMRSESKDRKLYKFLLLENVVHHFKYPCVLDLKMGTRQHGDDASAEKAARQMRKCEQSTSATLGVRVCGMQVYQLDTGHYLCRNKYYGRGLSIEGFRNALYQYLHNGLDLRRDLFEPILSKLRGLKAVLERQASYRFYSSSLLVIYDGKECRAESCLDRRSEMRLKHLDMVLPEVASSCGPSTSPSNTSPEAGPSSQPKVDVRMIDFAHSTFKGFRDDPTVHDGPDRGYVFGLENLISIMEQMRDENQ
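ADP-Glo luminescence measures ADP made by human IP6K1 during a 2 h RT reaction with ATP/IP6 (mix at 1.3 mM/130 uM); top library doses 57.5 and 19.1 uM final.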
SNCA viab count: cell viability loss counter-screen; HEK-293-SNCA-luc viability, GF-AFC fluorescence, 24 h; Potency, µM (titrated, usually from 57.1 µM), usual class: cytotoxic; hit rate 0.12% among 150,000; AID 1671193; further: nearly all actives have a fitted effect of over 30% in size
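Cytotoxicity counterscreen: after 24 h compound treatment of genome-edited SNCA-luciferase HEK-293 cells, live-cell protease substrate GF-AFC read by fluorescence after 30 min; activity scaled between DMSO (0%) and medium-only (-100%), curves Hill-fitted.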
KDM5B inhibitor: KDM5B demethylase inhibition. hit rate 2.6% among 220,000. KDM5B demethylase, FDH-coupled NADH fluorescence (FDH is formaldehyde dehydrogenase). Potency, µM (titrated, usually from 57.7 µM), hits mostly inhibitors; further: nearly all actives have a fitted effect of over 70% in size
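qHTS format, multiple compound concentrations. Buffer 50 mM HEPES pH 7.5/0.01% Tween-20; 200 nM KDM5BΔAP final; 10 min compound preincubation; substrate-mix levels 12.5 µM peptide, 25 µM α-KG, 0.25 mM NAD⁺; 30 min RT; ΔRFU.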
A number is an active result; 0 = inactive; ? = inconclusive; - = no result shown; [ ] = another dose, or the depositor's remark. A selection: hits, their analogues and other compounds. The true share with any hit is near 3%. Unless noted, the call rests on the fitted dose curve; in most records, active means well fitted curve in the direction sought with a large enough effect; inconclusive means small, poorly fitted or top-dose-only effect, or another doubt; inactive means no such curve, though single readings can be large; an effect the other way counts as inactive or inconclusive.

SMILES	SNCA expr inh	IP6K1 inhibitor	SNCA viab count	KDM5B inhibitor
COc1cccc(-c2cccc(COc3cnc4c(ccn4CC(=O)O)c3)c2)c1F	?	0	0	35µM
O=C(Nc1ccc(Cl)cc1)c1nc2c(o1)CCN(Cc1ccc3c(c1)CCO3)CC2	0	0	0	31.6µM
O=C1NCCCCCCN(Cc2cccc(F)c2)[C@H]2C[C@H](C(=O)N3CCc4ccccc4C3)C[C@@H]12	?	0	0	?
COc1cccc(F)c1-c1ncc2c(n1)OCCN(CC1CC1)C2=O	0	0	0	28.2µM
COc1ccccc1Nc1ccnc(N2CCCC(C(=O)NCc3cccc(F)c3)C2)n1 (stereo not drawn)	0	0	0[12.5 µM]	-
Cc1nn(-c2ccccc2)nc1C(=O)N[C@H](C)c1onc(C)c1C(=O)O	0	0	0	32µM
CC(=O)Nc1ccc(-c2c(C3CC3)nn(-c3cccc(C)c3)c2OC(C)=O)cc1	0	0	?	?
CNC(=O)NC(=O)CN(C)Cc1ccc(C(C)C)cc1	-	-	-	0
CCc1noc(-c2ccn3c(CNC(=O)c4cc(F)ccc4F)nnc3c2)n1	0	0	0	0
O=C(NC1CCN(c2cc(-c3cccs3)[nH]n2)C1)c1ccncc1 (stereo not drawn)	0	0	0	?
CCN1CCN(Cc2ccccc2CNCc2cccc(C#N)c2)CC1	-	-	-	0
COC(=O)c1ccc(CNC(=O)c2ccc(F)cc2)cc1	-	-	-	0
C/C(=N\NC(=O)C1CC1)c1ccc(C)o1	-	-	-	0
Cc1ccc(F)cc1S(=O)(=O)N[C@@H]1CCN(Cc2ccc(OC(C)C)cc2)C1	-	0	9.5µM	-
Cc1ccccc1-c1nc(N2CCOCC2)cc2c1CN(CC1CC1)C2=O	0	0	0	35.5µM
N#CCCN1CCCC1CCc1ccccc1 (stereo not drawn)	-	-	-	0
O=C(Nc1ccccc1)N1C[C@@H]2C[C@H](C1)c1ccc(-c3cccc(C(F)(F)F)c3)c(=O)n1C2	0	0	0	32µM
COc1nc2nc(CCc3ccccc3)n(C)c2cc1Nc1ccncn1	0	0	0	0
COc1ccc(F)cc1-c1ccc(CN2CCC(NC(=O)c3ccccc3C)C2)cc1 (stereo not drawn)	-	0	-	-
C#CCNC(=O)CN1CCCC1C(=O)NCC(F)(F)F (stereo not drawn)	-	-	-	0
COc1ccc(-c2nc(-c3nnn4c3COC(c3ccccc3Cl)C4)no2)cc1OC (stereo not drawn)	0	0	0	?
CC(=O)Nc1ccc(-c2nc(N3CCCCC3)sc2C)cc1	-	-	-	0
CC(=O)Oc1cccc(O)c1	0	0	0	-
CNC(=O)c1cc(-c2ccc(OC)nc2)cc2c1OCCN2Cc1cccnc1	0	0	0	28µM
CC(C)(C)C(C)(O)C#CCN1CCCC1 (stereo not drawn)	-	-	-	0
SMILES	SNCA expr inh	IP6K1 inhibitor	SNCA viab count	KDM5B inhibitor
COc1cccc(CN2Cc3nc(-c4cc5ccccc5o4)ccc3OCC2=O)c1	0	0	0	50µM
Cc1ccc(-c2cn3c(n2)CO[C@@H](CNS(C)(=O)=O)C3)cc1	0	0	0	39.8µM
O=C(CCC1CCN(c2cc(NC3CC3)ncn2)CC1)NCc1ccc(F)cc1	?	0	0	0
O=C(COCC1CCCO1)N1CCc2onc(-c3ccc4c(c3)OCO4)c2C1 (stereo not drawn)	0	0	0	22µM
CS(=O)(=O)N1CCCC(C(=O)NCCc2cccnc2)CCNC(=O)CC1 (stereo not drawn)	0	0	0	0
COc1ccc(-c2nc(N3CCOCC3)cc3c2CN(CC2CC2)C3=O)cn1	0	0	0	35.5µM
CNC(=O)[C@@H]1CN(S(=O)(=O)c2ccc(F)c(C)c2)C[C@H]1C1CCN(C)CC1	?	0	0[12.5 µM]	22µM
Cc1ccc(CN2CCc3nc(N4CCN(c5ncccn5)CC4)ncc3C2)cc1	0	0	0	?
CN1C(=O)c2cccn2CC1CNC(=O)c1cc2ccccc2[nH]1 (stereo not drawn)	0	0	0	16µM
C=CCOC(=O)C1=C(C)N=C2SC=C(CC(=O)N3CCCC3)N2C1c1cccc(OC)c1OC (stereo not drawn)	0	0	0	28µM
COC(=O)CNC(=O)c1nc(-c2ccsc2)c2cnccn12	0	0	0	39.8µM
O=C(N1CCN(c2ncccn2)CC1)C1(c2ccc(Cl)cc2)CCOCC1	?	0	0	0
COC(=O)[C@@H]1Cc2ncn(Cc3ccc(Cl)cc3)c2CN1Cc1cccc(C#N)c1	?	0	?	?
CN1CCC(N2CC[C@H](c3nc4ccccc4[nH]3)C2)CC1	0	0	0	0
COCCN1C(=O)CO[C@H]2CN(c3ncccn3)C[C@H]21	0	0	0	35µM
Fc1ccc(-c2cc3c(cn2)CN(Cc2ccncc2)CCN3)cc1Cl	?	0	0	35µM
CCCCNC(=O)c1ccc2c(c1)n(Cc1ccc(F)cc1)c(=O)c1ccnn12	?	0	0	22µM
O=C(Nc1ccc(F)c(Cl)c1)c1cc2n(n1)CC(c1ccc3c(c1)OCO3)OC2 (stereo not drawn)	0	0	0	31.6µM
COc1ccc(-c2noc([C@@H]3CCCN3C(=O)Cc3ccc(F)cc3)n2)cc1OC	0	0	0	28.2µM
COc1ccc(-c2ccc3c(c2)C(=O)N2CCN(C(=O)COc4ccccc4)C[C@@H]2C(=O)N3)cc1	0	0	0	28.2µM
Cc1cn2nc(C(=O)NCc3ccccc3Cl)cc2c(N2CCSCC2)n1	0	0	0	?
Cc1ccc(-c2ccc3nnc(CNC(=O)c4ccccc4)n3n2)cc1C	?	0	0	28.2µM
CN(C)C[C@@H]1CN(C)C[C@H]1NC(=O)c1ccc(Br)cc1	0	0	0	0
COc1cc(OC)c(-c2c(-c3ccccc3)ncn2CCF)cc1OC	0	0	0	25.1µM
COc1ccc(-c2cc(=O)oc3cc4occ(-c5ccc(F)cc5)c4cc23)cc1	-	-	-	0
SMILES	SNCA expr inh	IP6K1 inhibitor	SNCA viab count	KDM5B inhibitor
COc1cccc(NC(=O)Cn2c(C)ccc(NC(=O)Nc3ccc(C)cc3)c2=O)c1	0	0	0	28µM
CN(C)c1ccc2nnc(-c3cc(C(=O)NCCc4ccccn4)ccn3)n2n1	?	0	0	35µM
COCCn1c(=O)c2c(n1Cc1ccccc1)CN(Cc1ccc(C(C)C)cc1)CC2	0	0	0	?
COCC(=O)N1CCN2C(=O)c3cc(-c4ccc5c(c4)OCO5)ccc3NC(=O)[C@H]2C1	0	0	0	?
COc1ccc(OC)c2[nH]c(C(=O)NC(C)C(=O)Nc3nc(C)cs3)cc12 (stereo not drawn)	-	-	-	0
COCc1ccc2c(c1)c(OC(C)(C)C(=O)NCCCN1CCCC1=O)nn2CCC(C)C	0	0	0	?
COCCn1c(C)nnc1-c1cc(-c2ccnc(OC)c2)ccn1	0	0	0	?
O=C(NC1CCN(c2nc3ncccc3o2)CC1)C1CCCC1	0	0	0	35µM
CN(C)C[C@@H]1CN(S(C)(=O)=O)C[C@H]1NC(=O)c1cc2ccccc2[nH]1	0	0	0	32µM
Cc1oc(-c2ccccc2)nc1CC(=O)NCCc1cccc(F)c1	-	-	-	0
c1cncc(-c2cc(-c3cccc4cc[nH]c34)cn3cncc23)c1	0	0	0	35µM

Bioassay records (PubChem)
